Compounds without any hit were thinned out: in the full panel of roughly 83,000, 20% have a hit.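 Cells were grown in 96-well plates and exposed to the test compound at a single concentration for 48 hours; results are reported as percent growth, with values below 10 considered active.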 Values without a mark were called inactive. Activity calls are given as the source filed them.
Columns and labels:
Experiment in all cases: NCI-60 one-dose screen, 48 h (100 = growth as untreated, 0 = no growth, -100 = all killed)
Conditions in all cases: 10 µM unless noted
SR leukemia = test system: SR leukemia
RPMI-8226 leukemia = test system: RPMI-8226 leukemia
OVCAR-8 ovarian = test system: OVCAR-8 ovarian
OVCAR-5 ovarian = test system: OVCAR-5 ovarian
OVCAR-4 ovarian = test system: OVCAR-4 ovarian
SK-OV-3 ovarian = test system: SK-OV-3 ovarian
IGROV1 ovarian = test system: IGROV1 ovarian
OVCAR-3 ovarian = test system: OVCAR-3 ovarian
HS 578T breast = test system: HS 578T breast
NCI/ADR-RES ovarian = test system: NCI/ADR-RES ovarian

SMILES | growth (SR leukemia) | growth (RPMI-8226 leukemia) | growth (OVCAR-8 ovarian) | growth (OVCAR-5 ovarian) | growth (OVCAR-4 ovarian) | growth (SK-OV-3 ovarian) | growth (IGROV1 ovarian) | growth (OVCAR-3 ovarian) | growth (HS 578T breast) | growth (NCI/ADR-RES ovarian)
COc1ccc(-c2csc(N(C(=O)N3CCN(c4cc5c(cc4F)c(=O)c(C(=O)O)cn5C4CC4)CC3)c3ccccc3)n2)cc1 | 10.4% | 16% | 15.5% | 12.8% | 33.3% | 21.8% | 17.1% | 8.09% (active) | 40.3% | 11.8%
Cc1ccc(-c2csc(NC(=O)CN3CCN(c4cc5c(cc4F)c(=O)c(C(=O)O)cn5C4CC4)CC3)n2)cc1 | -0.152% (active) | 6.21% (active) | 10.6% | 21.1% | 20.8% | -7.14% (active) | 25.4% | 14.8% | 47.8% | 4.91% (active)
Fc1cccc(CNc2c3ccccc3nc3ccccc23)c1F | 38.2% | 52.9% | 50.8% | 73.3% | 49.9% | 75.8% | 52.7% | 86.1% | 87% | 48.5%
Cn1c(=O)c2[nH]c(N/N=C/c3ccccc3Br)nc2n(C)c1=O | 89.7% | 105% | 112% | 89.5% | 117% | 117% | 101% | 119% | 161% | 104%
CCN(CC)c1nc(SCc2ccccc2Cl)ncc1C | 95.6% | 93.5% | 104% | 119% | 101% | 113% | 109% | 109% | 124% | 92.2%
COC(=O)c1cc(-c2ccccc2)[nH]c1N/N=C/c1c(Cl)cccc1Cl | -9.18% (active) | -12.7% (active) | 15.4% | 21.9% | 64.5% | 24.4% | -44.5% (active) | -76.7% (active) | -30.4% (active) | -16.2% (active)
CC(=O)OC[C@]12CCC(C)(C)C[C@H]1[C@@]1(O)[C@H](O)C[C@@H]3[C@@]4(C)CCCNC(C)(C)[C@@H]4CC[C@@]3(C)[C@]1(C)CC2 | 99.3% | 107% | 111% | 102% | 120% | 111% | 107% | 119% | 110% | 113%
COCCNC(=O)c1ccc(-c2nc3ccc4[nH]ncc4c3c3c2CCCC3)cc1 | 5.46% (active) | 29.6% | 46% | 67.8% | 61.9% | 6.55% (active) | 15.8% | 56% | -6.17% (active) | 63.9%
COc1ccc(/C=C2\C(=O)N=C3N2NC(c2cc(Br)ccc2O)C=C(C)N3c2ccccc2)cc1 (stereo not given) | 102% | 91.5% | 98.1% | 104% | 96.5% | 99.6% | 91% | 103% | 95.9% | 93.9%
O=C(O)[C@@H]1c2ccccc2-c2ccccc2[C@H]1C(=O)O | 116% | 100% | 78.4% | 83.2% | 98% | 103% | 80.7% | 104% | 94.3% | 95.4%
CC(C)(C)n1cc(-c2ccnc(NCCNS(=O)(=O)c3cccc4ccccc34)c2)c(-c2cccc(F)c2)n1 | -20.7% (active) | -31.8% (active) | 7.39% (active) | -15% (active) | -0.264% (active) | 6.65% (active) | 4.03% (active) | -68.6% (active) | -35.7% (active) | -9.97% (active)
O=S(=O)(NCCNc1nccc(-c2c(-c3cccc(F)c3)nc3occn23)n1)c1ccc(Br)cc1 | 65.6% | 62.3% | 80.2% | 93.8% | 93.9% | 99.8% | 57.7% | 90.1% | 74.6% | 89.8%
COc1cc2oc(-c3cccc(NC(=O)c4cccc(Br)c4)c3)cc(=O)c2c(OC)c1OC | 43.2% | 25.5% | 34.8% | 87.7% | 58.7% | 92.5% | 58.8% | 66.5% | 47.1% | 53.1%
CN(CCOc1ccc(C#N)cc1)CCOc1ccc(C#N)cc1 | 49.6% | 7.02% (active) | 93.5% | 79% | 75% | 46.8% | 61.1% | 97.6% | 49.2% | 67.1%
CC1(c2ccccc2O)NN=C(/N=C/c2cccc([N+](=O)[O-])c2)N1C(Cc1c[nH]c2ccccc12)C(=O)O (stereo not given) | 87.7% | 81.3% | 88.7% | 106% | 90.2% | 61.3% | 62% | 95% | 95.8% | 97.1%
O=C(/C=C(/C=C/c1cccc2[nH]ccc12)OB(F)F)/C=C/c1cccc2[nH]ccc12 | 3.72% (active) | -31.5% (active) | -30% (active) | -27.6% (active) | 11.5% | -20.7% (active) | -3.07% (active) | -25.1% (active) | 10.3% | 3.47% (active)
Cc1nc2sc(C(=O)Nc3cccc(Cl)c3C)c(N)c2cc1C(=O)c1ccccc1 | 19.8% | 6.33% (active) | 9.81% (active) | 31.1% | 63.3% | 3.83% (active) | 28.6% | -19.1% (active) | 12.2% | 4.5% (active)
CCOC(=O)c1cc(C(=O)c2cc(OC)c(OC)c(OC)c2)n2ccc(-c3ccncc3)cc12 | 69.4% | 56.9% | 90.5% | 113% | 96.3% | 87% | 111% | 109% | 86.8% | 99.2%
N#Cc1c(N)nnn1Cc1cc(=O)oc2c1ccc1ccccc12 | 105% | 97.8% | 96.8% | 108% | 108% | 86% | 101% | 103% | 101% | 99.4%
Cc1ccc(Cc2cnc(NC(=O)c3cc(Br)cs3)s2)cc1 | 18.2% | 53.2% | 82.7% | 94.2% | 77.3% | 64.9% | 49.6% | 61.9% | 73.2% | 33.5%
O=C(CSc1nc2ccc([N+](=O)[O-])cc2[nH]1)Nc1ccc(F)cc1 | 33.7% | 24.1% | 67.3% | 91.8% | 34.6% | 63.1% | 68.4% | 47.8% | 74% | 59%
C#CCOc1cccc(Nc2ncnc3c(NC(=O)C=C)cccc23)c1 | 9.57% (active) | -10% (active) | 4.27% (active) | 88% | 73.9% | 49% | 31% | 10.9% | 25% | 18.1%
COC(=O)c1c2c(c(C)[n+]([O-])c1C)C(=O)C=C(NCc1ccc(OC)cc1)C2=O | -0.642% (active) | -16.5% (active) | 1.17% (active) | -54.6% (active) | -98.5% (active) | 8.27% (active) | -61.5% (active) | -40.5% (active) | -10.2% (active) | -7.81% (active)
CCOC(=O)c1nc(Nc2ccc(NC(=O)Nc3ccc(F)cc3)cc2)c2ccccc2n1 | 90.2% | 109% | 106% | 108% | 114% | 100% | 102% | 102% | 99.9% | 92.7%
Cc1cccnc1NC(=S)Nc1ncccc1C | 88.5% | 80.9% | 99.3% | 124% | 134% | -65.6% (active) | 103% | 100% | 111% | 117%
CCN(CC)C(=S)SC(SC(=S)N(CC)CC)C(=O)c1nnn(-c2ccc([N+](=O)[O-])cc2)c1C | 55.3% | 90.8% | 101% | 106% | 104% | 112% | 71.2% | 98.4% | 113% | 99.8%
Nc1ncnc2c1N=C(c1ccc(Cl)cc1)CC(c1ccc3c(c1)OCO3)N2 (stereo not given) | 77.3% | 60.3% | 91.7% | 85.6% | 98.6% | 21% | 46% | 85.5% | 93.8% | 98.2%

— PubChem BioAssay (NCI)
